From PubChem
ADAM17 inh = ADAM17 inhibitors, primary screen, biochemical, QFRET. Disintegrin and metalloproteinase domain-containing protein 17 (Homo sapiens), P78536. recombinant ADAM17, EDANS/DABCYL FRET peptide cleavage. inhibition, % at 6.95 µM. 370,000 tested, 0.83% active;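 active = inhibition above the mean of compounds lying between control limits plus 3 SD, set per campaign, cut at about 8.5% in these data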;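 note: 0% = DMSO-only wells as the low control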
ADAM10 inh = human ADAM10 inhibitors, primary screen, biochemical, QFRET, HTS; Disintegrin and metalloproteinase domain-containing protein 10 (Homo sapiens), O14672; recombinant ADAM10, EDANS/DABCYL FRET peptide cleavage, 3 h; inhibition, % at 7 µM; 370,000 tested, 0.62% active; AID 720582, 2013;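 active = inhibition above a per-campaign cutoff equal to the mean of compounds falling between control-based bounds plus 3 SD, cut at about 20% in these data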;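 note: 0% = DMSO wells while the 100% control is not disclosed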
Target sequence (O14672 214-748 limits assumed): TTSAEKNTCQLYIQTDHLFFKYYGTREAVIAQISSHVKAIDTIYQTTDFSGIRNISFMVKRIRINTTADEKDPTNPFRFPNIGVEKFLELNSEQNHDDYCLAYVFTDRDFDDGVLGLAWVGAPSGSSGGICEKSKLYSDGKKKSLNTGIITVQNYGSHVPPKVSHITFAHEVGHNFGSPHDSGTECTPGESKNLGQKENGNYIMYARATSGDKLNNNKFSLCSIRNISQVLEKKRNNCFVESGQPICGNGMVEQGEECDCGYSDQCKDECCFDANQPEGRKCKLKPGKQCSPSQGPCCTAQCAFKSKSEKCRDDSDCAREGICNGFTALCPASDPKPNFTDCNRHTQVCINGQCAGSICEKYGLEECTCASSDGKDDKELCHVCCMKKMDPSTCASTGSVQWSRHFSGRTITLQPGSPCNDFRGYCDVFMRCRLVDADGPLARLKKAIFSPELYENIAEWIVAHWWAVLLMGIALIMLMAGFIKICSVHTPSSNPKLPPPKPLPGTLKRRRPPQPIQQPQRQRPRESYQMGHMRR
FAS TE block = FAS thioesterase domain inhibitors, primary screen, biochemical, fluorescence intensity, uHTS | Fatty acid synthase (Homo sapiens), P49327 | recombinant FAS-TE, OMFH fluorogenic substrate, fluorescence endpoint | inhibition, % at 15 µM | 360,000 tested, 0.67% active | AID 602261, 2012;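 active = compounds whose normalised, plate-corrected inhibition of enzyme fluorescence in the single-dose primary screen is 50% or more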;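 note: 0% = DMSO with enzyme and 100% = substrate without enzyme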
KLK7 zymogen act = proKLK7 zymogen activators, primary screen, biochemical, fluorescence intensity | Kallikrein-7 (Homo sapiens), P49862 | purified proKLK7, EDANS-DABCYL substrate fluorescence; 100% is mature enzyme control, 0% vehicle | activation, % at 7 µM | 370,000 tested, 0.9% active | AID 652039, 2013;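 active = activation above the mean of all tested compounds plus 3 SD, computed per campaign excluding outliers beyond control limits, cut at about 13% in these data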
GRIN3A LBD mod = binders of NR3A ligand-binding domain, primary screen, biophysical, differential scanning fluorimetry, uHTS. Glutamate receptor ionotropic, NMDA 3A (GRIN3A) ligand-binding domain. Tm shift relative to glycine control, % at 25 µM. 340,000 tested, 2.5% active. NR3A LBD differential scanning fluorimetry, Tm shift; 0% = protein alone, 100% = glycine-bound protein;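 active = melting temperature shift of at least 10% of the positive control shift, at one fixed dose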
* marks the source's active call; other numbers are inactive results; i = inactive; · = not tested or not shown; ! = repeats disagree. A selection: hits, their analogues and other compounds. The true share with any hit is near 4.6%.

SMILES | ADAM17 inh | ADAM10 inh | FAS TE block | KLK7 zymogen act | GRIN3A LBD mod
CC(C)Oc1cccc(C(=O)NC(=S)Nc2ccccc2N2CCOCC2)c1 | -7 | -9 | 22 | 0 | 20*
O=C(CN1c2ccccc2Sc2ccccc21)NNC(=S)Nc1ccc(Cl)cc1Cl | 1 | 6 | 9 | 0 | 21*
COC(=O)[C@]12C[C@H](CC(=O)N3CCN(C(=O)c4ccco4)CC3)C(=O)N(Cc3ccccc3)C1=C[C@H](COCc1ccccc1)O[C@@H]2C | -2 | -2 | · | 1 | ·
CN1CCN(c2ccc(NC(=O)c3ccc(Br)o3)cc2)CC1 | -1 | 9 | -7 | 0 | -1
Cc1cc(C)cc(N(CC(=O)NC2CCC(C)CC2)S(=O)(=O)c2ccccc2)c1 (centres undefined) | 1 | -10 | · | 0 | ·
CCOCCCNC(=O)C1(O)c2cc(Br)ccc2NC(=O)N1c1ccc(OCC)cc1 (centres undefined) | -5 | -1 | -3 | 0 | 12*
O=C(NCc1ccccc1Cl)C1CCC(CNS(=O)(=O)c2cccc3cccnc23)CC1 (centres undefined) | 1 | 1 | · | 0 | ·
CN(C)c1oc(-c2ccc(OCc3ccc(Cl)cc3)cc2)nc1C#N | -8 | -5 | 2 | 0 | 29*
CCOC(=O)C1CCN(C(=O)C(C)(C)NC(=O)Nc2ccc(C(F)(F)F)cc2Cl)CC1 | 2 | 7 | · | · | ·
C=CCn1c(C)cc(C(=O)COc2nncc3ccccc23)c1C | -4 | -11 | -3 | 1 | 16*
O=C(CSc1ccc(-c2nc3ccccc3[nH]2)cn1)Nc1ccc(S(=O)(=O)NC2CC2)cc1 | -16 | -64 | 9 | -2 | 21*
CCCCOCCCNC(=O)C[C@H]1C[C@@]2(C(=O)OC)C(=C[C@H](C3CCCC3)O[C@@H]2C)N(Cc2ccccc2)C1=O | -1 | 10 | · | 0 | ·
COc1ccc(NC(=O)c2n[nH]c(=O)c3ccccc23)cc1S(=O)(=O)N1CCCCC1 | 2 | 5 | -5 | 0 | 26*
COc1cccc(C2C3=C(N=c4s/c(=C\c5cccc(O)c5)c(=O)n42)c2ccccc2CC3)c1OC (centres undefined) | 2 | -3 | 28 | -1 | 31*
Clc1ccc(/C=C/c2nc3ccccc3[nH]2)c(Cl)c1 | i | i | 12 | -2 | 17*
COc1ccc(CCNCC(O)COc2cccc(C)c2)cc1OC (centres undefined) | 1 | -1 | · | 0 | ·
Cc1onc(-c2c(F)cccc2Cl)c1-c1ncc(-c2ccc(Cl)cc2)o1 | -4 | 4 | · | 0 | ·
Cc1ccccc1-c1nnc(SCc2ccccc2F)o1 | -2 | -3 | 23 | 0 | 10*
CCCCOC(=O)c1nc(Cl)c(Cl)c(N)c1Cl | 0 | 2 | 3 | 0 | 13*
CCn1c(C)c(C(C)=O)c(N2CCN(c3ccccc3)CC2)nc1=S | 2 | 9 | -9 | -2 | -1
Cc1ccc([C@@H]2[C@@H]3C(=O)N(c4ccccc4)C(=O)[C@@H]3[C@]3(Cc4ccccc4)C(=O)N(CC4CC4)CC(=O)N23)o1 | -2 | 7 | -8 | 0 | 18*
Cc1ccc(C(=O)Nc2nc(COc3ccccc3)cs2)s1 | 1 | 15 | 23 | 1 | 29*
Cc1cccc(NC2=C(NC(=O)c3ccccc3)C(=O)c3ccccc3C2=O)c1 | 7 | 12 | 9 | 0 | 19*
S=C(NCc1ccc2c(c1)OCO2)Nc1ccc(-c2nc3ccccc3[nH]2)cc1 | 0 | -20 | 22 | 0 | 26*
CCOc1cc(C=NN2CCN(Cc3ccc(C)cc3)CC2)ccc1O | -2 | -4 | · | 0 | ·
SMILES | ADAM17 inh | ADAM10 inh | FAS TE block | KLK7 zymogen act | GRIN3A LBD mod
O=C(Nc1ccc(NC(=O)c2cccnc2Cl)cc1)c1cccc(Cl)c1 | -4 | 10 | 1 | 0 | 22*
O=c1c2ccccc2nc(N/N=C/c2c(O)ccc3ccccc23)n1O | -39 | -113 | -126 | -2 | 12*
CC1CCN(S(=O)(=O)c2ccc(C(=O)OC(C)C(=O)N(C)C3CCCCC3)cc2)CC1 (centres undefined) | -4 | -4 | 1 | 0 | 15*
O=C(Nc1ccc(S(=O)(=O)N2CCCC2)cc1)c1cccc(OC(F)F)c1 | 2 | -7 | 13 | 0 | 19*
O=C(Nc1ccccc1)Nc1nnc(/C=C/c2ccccc2Cl)s1 | -4 | -21 | 1 | 0 | 37*
COc1ccc(-n2c(COc3ccc(Cl)cc3)nnc2SCC(=O)Nc2ccc(Oc3ccccc3)cc2)cc1 | -3 | -2 | · | -1 | ·
COc1ccc(C(=O)C(=NN)c2ccccc2)cc1 | 0 | -3 | 0 | 0 | ·
O=C(CSc1nnc(-c2cccs2)o1)Nc1cccc2ccccc12 | -3 | -8 | · | 0 | ·
O=S1(=O)c2ccc(Br)cc2OC[C@@H](c2ccccc2)N1Cc1cn(Cc2ccccc2)nn1 | 4 | 8 | · | 0 | ·
CCC(=O)Nc1ccc(Cl)c(NC(=S)NC(=O)c2cc3ccccc3o2)c1 | -3 | -4 | -11 | 0 | 25*
COC(=O)[C@H](CC(C)C)NC(=O)Cn1cnc2c(OCc3ccccc3)ncnc21 | -4 | -9 | -1 | 1 | 97*
c1ccc(Cn2c(SCC3CCC3)nnc2-c2cccnc2)cc1 | 1 | 3 | · | 0 | ·
c1ccc(C(c2ccccc2)c2nc(-c3cccnc3)no2)cc1 | -2 | 6 | 18 | 0 | 16*
Cc1ccc(/C=N/NC(=O)c2nnn(-c3nonc3N)c2CSc2ccccc2)s1 | 1 | 0 | -3 | 0 | 30*
Cc1cccc(C(=O)Nc2nc(C)c(C(=O)Nc3ccc4c(c3)CCC4)s2)c1 | 1 | 11 | 26 | -4 | 28*
O=C(CCN1C(=O)S/C(=C\C=C\c2ccccc2)C1=O)Nc1ccc(O)cc1 | 0 | 2 | 4 | 2 | 13*
Nc1ccc2nc(CCCCCCc3nc4ccc(N)cc4[nH]3)[nH]c2c1 | -4 | -2 | -6 | 0 | -1
Cc1ccc(CNC(=O)C2CCC(=O)N(CCc3ccc(Cl)cc3)C2)cc1 (centres undefined) | -4 | -2 | -2 | 1 | 2
O=C(CCCN1C(=O)S/C(=C\C=C\c2ccccc2)C1=O)Nc1ccc(C(=O)O)cc1 | 2 | 10 | 26 | 0 | 2
O=C(N/N=C/c1ccc(Cl)c([N+](=O)[O-])c1)c1ccc2nc[nH]c2c1 | -1 | 5 | 16 | 0 | 13*
COc1ccc(OC)c(/C=N/NC(=O)c2[nH]ncc2Br)c1 | -136 | -373 | -45 | -6 | 21*
CC(C)CN1CN2Cc3ccccc3C2CS1(=O)=O (centres undefined) | -7 | -10 | · | -1 | ·
COCCCNC(=O)C[C@H]1C[C@@]2(C(=O)OC)C(=C[C@H](C(C)C)O[C@@H]2C2CC2)N(Cc2ccco2)C1=O | -2 | 2 | · | 1 | ·
